For 27 molecules, activation and Potency results are on record in PubChem BioAssay (NCATS).

In assay [1] the target is Cellular tumor antigen p53 (Homo sapiens) (UniProt P04637). Kind of assay: Primary qHTS for small molecule compounds that upregulate eGFP-tagged delta133p53alpha (in N-terminal) cells. (AID 2060322). For activation: series mostly up to about 56 µM. Note: nearly all actives have a fitted effect of over 75% in size. Note: potency is the fitted concentration of half-maximal effect. Particulars: NCI-H358 eGFP-delta133p53alpha fluorescence, 24 h; activation: stronger effect = higher value. The gist of the method: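 NCI-H358 cells pre-induced 24 h with 10 ng/ml doxycycline to express N-terminal eGFP-delta133p53alpha, then dosed 24 h at 37C without doxycycline; fixed, Hoechst-stained, GFP intensity by laser scanning cytometry, normalized to DMSO (0%) and 57.5 uM 5-azacytidine (100%).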
Cellular tumor antigen p53 (Homo sapiens), sequence (P04637 whole entry, looked up): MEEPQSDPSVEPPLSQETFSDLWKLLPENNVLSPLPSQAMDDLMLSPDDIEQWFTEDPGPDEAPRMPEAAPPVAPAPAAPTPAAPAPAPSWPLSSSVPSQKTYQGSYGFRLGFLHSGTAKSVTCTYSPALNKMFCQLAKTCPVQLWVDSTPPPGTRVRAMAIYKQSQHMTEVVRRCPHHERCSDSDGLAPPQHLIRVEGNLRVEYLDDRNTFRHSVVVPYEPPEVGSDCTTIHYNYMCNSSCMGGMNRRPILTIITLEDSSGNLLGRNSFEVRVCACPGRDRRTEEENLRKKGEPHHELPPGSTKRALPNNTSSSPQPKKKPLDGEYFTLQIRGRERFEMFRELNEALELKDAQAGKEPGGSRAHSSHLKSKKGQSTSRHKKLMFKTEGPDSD
In general terms: In qHTS, concentration-response curves come from the screen itself.

Assay [2] has as its target Aldehyde dehydrogenase, mitochondrial (Homo sapiens) (UniProt P05091). Kind of assay: qHTS for Inhibitors of the Aldehyde Dehydrogenase Family (ALDH2) Primary screen (AID 2061308). Note: nearly all actives have a fitted effect of over 55% in size.

Records with an inconclusive call do not appear. Entries that show only a call come without a potency. A number with no mark means an inactive call. Active and inactive are the calls of the source. Calls come from the whole dose curve; as a rule, active = well fitted curve in the direction sought with a large enough effect; inconclusive = small, poorly fitted or top-dose-only effect, or another doubt; inactive = no such curve, though single readings can be large; an effect the other way counts as inactive or inconclusive.

Regarding `CC1CCC2C(C(=O)O)=CC3(O)CC(C)(C)CC123` (centres undefined), the activation in assay [1] is -22.3%. For the same molecule, in assay [2], the Potency entry is “inactive”.

For `CC1CC2OCC3(O)CCC(O)C(C14CC(c1ccoc1)OC4=O)C23CO` (centres undefined), the activation in assay [1] is -6.11%. Besides, the Potency entry in assay [2] was “inactive”.

On to `CC(C)(O)/C=C/C1=CC(=O)[C@@](C)(O)C[C@H]1O`, for which the activation in assay [1] was -8.4%. For the same molecule, in assay [2], the Potency result was “inactive”.

For `CC1CCC2C(C(=O)O)=COC(O[C@@H]3O[C@H](CO)[C@@H](O)[C@H](O)[C@H]3O)C12` (some centres undefined), the activation in assay [1] was -3.57%. Moreover, the Potency result in assay [2] was “inactive”.

For the molecule `CNCc1cc(-c2ccccc2F)n(S(=O)(=O)c2cccnc2)c1`, in assay [1], the activation was 12.5%. Also, the Potency entry in assay [2] was “inactive”.

Turning to `OC[C@H]1O[C@@H](OCCc2ccccc2)[C@H](O[C@@H]2OC[C@](O)(CO)[C@H]2O)[C@@H](O)[C@@H]1O`, the activation in assay [1] was -4.58%. Also, in assay [2], the Potency entry was “inactive”.

For the molecule `O=C(c1ccc(C#Cc2cccc(F)c2)cn1)N1CC2CC2C1` (centres undefined), in assay [1], the activation was -1%. The Potency result in assay [2] was “inactive”.

As for `COc1cc(/C=C/C(=O)O[C@H]2[C@H](O)[C@@H](CO)O[C@@]2(CO)O[C@H]2O[C@H](CO)[C@@H](O)[C@H](O)[C@H]2O)ccc1O`, the activation in assay [1] was 16%. For the same molecule, in assay [2], the Potency result was “inactive”.

On to `Cc1c(-c2ccc3c(c2)OCO3)oc2ccc(C(O)C(C)O)cc12` (centres undefined), for which, in assay [1], the activation was -8.4%. The Potency entry in assay [2] is “inactive”.

For the molecule `COC(=O)C1=CO[C@@H](O[C@@H]2O[C@H](CO[C@@H]3O[C@H](COC(=O)/C=C/c4ccc(O)cc4)[C@@H](O)[C@H](O)[C@H]3O)[C@@H](O)[C@H](O)[C@H]2O)[C@@H]2C(CO)=CC[C@H]12`, the activation in assay [1] is -3.05%. For the same molecule, the Potency entry in assay [2] was “inactive”.

For the molecule `O=C(O)c1ccnc2cc(-c3nc4ccccc4n3CCN3CCCCC3)sc12`, in assay [1], the activation is -1.79%. In assay [2], the Potency entry was “inactive”.

On to `C=C1CC[C@@H]2[C@](C)(CO[C@@H]3O[C@H](CO)[C@@H](O)[C@H](O)[C@H]3O)CCC[C@@]2(C)[C@@H]1CCC1=CCOC1=O`, for which the activation in assay [1] was 10.7%. Moreover, the Potency result in assay [2] is “inactive”.

For the molecule `CC1=C(CCC(C)O[C@@H]2O[C@H](CO)[C@@H](O)[C@H](O)[C@H]2O)C(C)(C)CC(O)C1` (some centres undefined), in assay [1], the activation was -7.63%. For the same molecule, the Potency result in assay [2] is “inactive”.

Consider `COc1ccc([C@@H]2OC[C@H]3[C@@H]2CO[C@@H]3c2ccc(OC3OC(CO)C(O)C(O)C3O)c(OC)c2)cc1OC` (some centres undefined), for which, in assay [1], the activation was 10.7%. Moreover, the Potency result in assay [2] was “inactive”.

Turning to `COc1ccc(C2COc3cc(O)ccc3C2)c(O)c1OC` (centres undefined), the activation in assay [1] was -2.29%. Besides, the Potency entry in assay [2] was “inactive”.

Regarding `N#Cc1cnc2c(Cl)cc(NCc3cn(CCN4CCCCCC4)nn3)cc2c1Nc1ccc(F)c(Cl)c1`, the Potency in assay [1] was 4.26 µM (active). Besides, in assay [2], the Potency entry was “inactive”.

Take `COc1cc(N2CCC(N3CCN(C)CC3)CC2)ccc1Nc1ncc(Cl)c(-c2c[nH]c3ccccc23)n1`: the Potency in assay [1] was 8.49 µM (active). Besides, the Potency result in assay [2] was “inactive”.

In the case of `O=C(O)CCc1nccc2c1[nH]c1ccccc12`, in assay [1], the activation was 8.93%. In assay [2], the Potency result was “inactive”.

In the case of `O=C(O[C@H]1[C@@H]2C[C@@H]3OC[C@](O)([C@@H]1Cl)[C@H]2C(O[C@@H]1O[C@H](CO)[C@@H](O)[C@H](O)[C@H]1O)O3)c1ccc(O)c(O)c1` (some centres undefined), in assay [1], the activation is -22.1%. Further, the Potency entry in assay [2] was “inactive”.

`COC1CC(OC2CCC3(C)C(=CCC4C3CCC3(C)C(C(C)O)CCC43O)C2)OC(C)C1OC1OC(C)C(OC2OC(COC3OC(COC4OC(CO)C(O)C(O)C4O)C(O)C(O)C3O)C(O)C(O)C2O)C(OC)C1O` (centres undefined): in assay [1], the activation was -23.7%. In assay [2], the Potency entry was “inactive”.

`O=C(/C=C/c1ccc(O)c(O)c1)OCc1ccccc1O[C@@H]1O[C@H](CO)[C@@H](O)[C@H](O)[C@H]1O`: in assay [1], the activation is 8.4%. Also, the Potency entry in assay [2] is “inactive”.

For `C=C1C(=O)O[C@H]2CC(=C)[C@H]3CC[C@@](C)(O)[C@@H]3CC12` (some centres undefined), the Potency in assay [1] was 15.1 µM (active). In addition, the Potency entry in assay [2] is “inactive”.

For `CC(=O)OC/C(=C/C(=O)O)CC[C@@H]1C(CO)=CC[C@@H]2C(C)(C)CCC[C@@]12C`, the activation in assay [1] is 2.29%. Also, in assay [2], the Potency result is “inactive”.

As to `COc1c2cc(c(O[C@@H]3O[C@H](CO)[C@@H](O)[C@H](O)[C@H]3O)c1OC)CCCCC(O)CCc1ccc(O)c-2c1` (some centres undefined), the activation in assay [1] was 8.93%. For the same molecule, the Potency result in assay [2] was “inactive”.

On to `CC(O)/C=C/C1(O)C2(C)COC1(C)CC(O)C2` (centres undefined), for which the activation in assay [1] was 9.82%. Also, the Potency entry in assay [2] was “inactive”.

For `CC[C@@H](Nc1c(Nc2cccc(C(=O)N(C)C)c2O)c(=O)c1=O)c1ccc(C)o1`, the activation in assay [1] was -1.43%. The Potency entry in assay [2] was “inactive”.

In the case of `COc1cc(C2c3cc4c(c(O)c3CC(CO)C2C(=O)O)OCO4)cc(OC)c1O` (centres undefined), the activation in assay [1] was 9.82%. In assay [2], the Potency entry is “inactive”.
